From PubChem BioAssay AID687001 (Broad Institute, 2013)
Measured potencies and affinities stand elsewhere. Calls of active or inactive are those of the source.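 How the source made its calls: active means signal-lowering compounds whose fitted half-maximal concentration is at or below twice the top tested dose in every run; inconclusive means runs disagree, flat 30 to 70% inhibition, or poor curve fit; inactive means the rest.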

The compounds below were run against Protein S100-A4 (Homo sapiens) (UniProt P26447) (assay: S100A4-myosin IIA binding inhibitor potency, dose response, biochemical, fluorescence polarization, cherry-picked hits (AID 687001)). Conditions: FP, S100A4/TAMRA-myosin IIA peptide binding; series mostly up to 11 µM.
Protein S100-A4 (Homo sapiens), sequence (P26447 whole entry, looked up): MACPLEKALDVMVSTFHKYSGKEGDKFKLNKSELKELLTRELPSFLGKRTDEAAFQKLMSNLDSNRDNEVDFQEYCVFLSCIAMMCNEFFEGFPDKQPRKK

SMILES	outcome
COc1ccc(N(CC(=O)NC2CCCCC2)C(=O)CNC(=O)c2cccs2)cc1OC	inactive
COc1ccc(CN(C)C[C@H]2Oc3c(NC(=O)Nc4ccccc4)cccc3C(=O)N([C@@H](C)CO)C[C@@H]2C)cc1	inactive
O=S(=O)(Nc1ccc(N2CCCCC2)cc1)c1ccc(F)cc1	inactive
C[C@H](CO)N1C[C@H](C)[C@@H](CN(C)Cc2ccc(Cl)c(Cl)c2)Oc2c(NS(=O)(=O)c3cccs3)cccc2C1=O	inactive
C[C@@H]1CCCCO[C@@H](CN(C)C(=O)Nc2cccc3ccccc23)[C@H](C)CN([C@@H](C)CO)C(=O)c2cc(NC(=O)C3CCCCC3)ccc2O1	inactive
COc1ccc(Cl)cc1Cn1c(C)c(C(=O)NCc2ccc(C#N)cc2)sc1=O	inactive
C[C@H]1CCCCO[C@H](CN(C)C(=O)Nc2ccc(C(F)(F)F)cc2)[C@@H](C)CN([C@@H](C)CO)C(=O)c2cc(NS(=O)(=O)c3ccccc3)ccc2O1	inactive
CN(CC(=O)NCC(=O)Nc1ccc(F)cc1)CC(=O)Nc1ccc(Cl)c(C(F)(F)F)c1	inactive
CN1c2ccc(C#Cc3cccnc3)cc2[C@@H]2[C@@H](CCN2S(=O)(=O)c2ccccc2F)[C@@H]1CO	inactive
O=S(=O)(CCS(=O)(=O)c1ccccc1)c1ccccc1	inactive
CCCCn1cnc2c(SCc3ccc(Cl)cc3)nc(N)nc21	inactive
O=C(C[C@@H]1CC[C@H]2[C@@H](COC[C@@H](O)CN2CC2CCCCC2)O1)NCc1ccc(F)cc1	inactive
O=C(c1ccc(N2C(=O)CCC2=O)cc1)N1CCCSC1=Nc1ccccc1	inactive
Cc1cccc(S(=O)(=O)N2CC[C@@H]3[C@H](CO)Nc4ccc(C#Cc5ccc(F)cc5)cc4[C@@H]32)c1	inactive
C[C@@H]1CN([C@H](C)CO)C(=O)c2cc(NC(=O)C3CC3)ccc2O[C@@H]1CN(C)C(=O)Nc1ccc2c(c1)OCO2	inactive
CCCNC(=O)[C@@H]1[C@@H](CO)[C@@H]2Cn3c(cccc3=O)[C@H]1N2CCC(F)(F)F	inactive
C[C@@H]1CCCCO[C@@H](CN(C)Cc2ccc(C(=O)O)cc2)[C@H](C)CN([C@H](C)CO)C(=O)c2cc(NC(=O)CCCN(C)C)ccc2O1	inactive
C[C@@H]1CN([C@H](C)CO)C(=O)Cc2cc(NS(=O)(=O)c3ccccc3)ccc2O[C@@H]1CN(C)Cc1ccccc1	inactive
Cc1ccc(S(=O)(=O)Nc2ccc3c(c2)C(=O)N([C@H](C)CO)C[C@@H](C)[C@@H](CN(C)S(=O)(=O)c2ccc(C)cc2)OCCCC[C@@H](C)O3)cc1	inactive
COc1cccc(NC(=O)N[C@@H]2C=C[C@@H](CC(=O)N3CCN(C)CC3)O[C@@H]2CO)c1	inactive

SMILES	outcome
C[C@@H]1CCCCO[C@@H](CN(C)C(=O)C2CCCCC2)[C@@H](C)CN([C@H](C)CO)C(=O)c2cc(NC(=O)CCCCCC(=O)Nc3ccccc3N)ccc2O1	inactive
COC(=O)C1=C(C)N(C)C(=O)NC1c1cc(Cl)c(O)c(OC)c1 (centres undefined)	inactive
Cc1ccc(C(=O)N2CCCC(CCC(=O)N3CCN(c4ccccn4)CC3)C2)cc1 (centres undefined)	inactive
COCCNC(=O)C[C@@H]1CC[C@H]2[C@@H](COC[C@H](O)CN2Cc2cccc(-c3ccncc3)c2)O1	inactive
COCCn1c(SCC(=O)Nc2ccc(NC(C)=O)cc2)nc2ccccc2c1=O	inactive
CC(C)CC#Cc1cnc2c(c1)C(=O)N([C@H](C)CO)C[C@@H](C)[C@H](CN(C)S(C)(=O)=O)O2	inactive
Cc1nn(-c2ccccc2)c(N)c1N=O	inactive
O=C(NCCCc1ccccc1)c1cccc(NC(=O)C2CCC2)c1	inactive
COc1ccc(C#Cc2ccc([C@H]3[C@H]4CN(C(=O)Nc5ccccc5)CCCCN4[C@H]3CO)cc2)cc1	inactive
CC(C)(C)OC(=O)C[C@H]1C/C=C\C[C@H](CC(=O)N[C@H](CO)Cc2ccccc2)C(=O)N[C@H](Cc2ccccc2)COC1=O	inactive
COc1cccc(-c2ccc([C@@H]3[C@H](CO)N4CCCCN(C(=O)c5ccc(F)cc5)C[C@@H]34)cc2)c1	inactive
Cc1oc(-c2ccc(Cl)cc2)nc1CS(=O)CC(=O)NCCCN1CCN(Cc2ccccc2)CC1 (centres undefined)	inactive
C=CCNC(=O)/C(C#N)=C/c1c(N(Cc2ccccc2)Cc2ccccc2)nc2ccccn2c1=O	inactive
CCc1ccc(CNC(=O)C2CCN(S(=O)(=O)N3CCC(C)CC3)CC2)cc1	inactive
CC(NC(=O)COc1ccc(Br)cc1)C(=O)O (centres undefined)	inactive
COCC(=O)N1[C@H](CO)[C@@H](c2ccccc2)C12CN(C(=O)Cc1ccccn1)C2	inactive
C[C@H]1CN([C@@H](C)CO)C(=O)CCCn2nncc2CO[C@H]1CN(C)S(=O)(=O)c1ccc2c(c1)OCCCO2	inactive
Cc1cc(Br)ccc1NC(=O)CN(C)C(=O)c1ccc(-n2cncn2)c([N+](=O)[O-])c1	inactive
CCOc1ccc(OCCNC(=O)c2cc(C3CC3)nc3c2cnn3C(C)C)cc1	inactive
